NR3A LBD binder: NR3A (human) ligand-binding domain modulation | Tm shift relative to glycine control, % at 25 µM | 340,000 tested, 2.5% active | NR3A LBD differential scanning fluorimetry, Tm shift; 0% = protein alone, 100% = glycine-bound protein;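 active = melting temperature shift of at least 10% of the positive control shift, at one fixed dose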
FAS TE block: inhibitors of human fatty acid synthase thioesterase domain; inhibition, % at 15 µM; 360,000 tested, 0.67% active; AID 602261; recombinant FAS-TE, OMFH fluorogenic substrate, fluorescence endpoint; P49327;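 active = compounds whose normalised, plate-corrected inhibition of enzyme fluorescence in the single-dose primary screen is 50% or more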;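 note: 0% = DMSO with enzyme and 100% = substrate without enzyme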
ADAM10 inh: ADAM10 inhibition, QFRET primary screen; recombinant ADAM10, EDANS/DABCYL FRET peptide cleavage, 3 h; O14672; 370,000 tested, 0.62% active; inhibition, % at 7 µM;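 active = inhibition above a per-campaign cutoff equal to the mean of compounds falling between control-based bounds plus 3 SD, cut at about 20% in these data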;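 note: 0% = DMSO wells while the 100% control is not disclosed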
aDG glyco act: alpha-DG glycosylation activation; Pro5-aDG cells, alpha-DG glycosylation AlphaScreen (IIH6); 0% Pro5, 100% B10-LARGE cell signal; activation, % at 10 µM; AID 624168; 360,000 tested, 0.22% active;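 active = activation of at least 8% versus controls, or a plate z-score of at least 8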;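 note: Pro5 are CHO cells carrying HIG-tagged alpha-DG that lacks glycosylation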
ADAM17 inh: inhibitors of human ADAM17; P78536; recombinant ADAM17, EDANS/DABCYL FRET peptide cleavage; inhibition, % at 6.95 µM; 370,000 tested, 0.83% active; AID 720648;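 active = inhibition above the mean of compounds lying between control limits plus 3 SD, set per campaign, cut at about 8.5% in these data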;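 note: 0% = DMSO-only wells as the low control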
An asterisk follows results filed as active; nt = not tested or not shown. Sampled rows, rich in hits. Any-hit rate of the full collection: about 4%.

SMILES	NR3A LBD binder	FAS TE block	ADAM10 inh	aDG glyco act	ADAM17 inh
CCOc1ccc(N(CC(=O)Nc2cccnc2)S(=O)(=O)c2ccc(C)cc2)cc1	16*	0	2	0	0
Cc1ccc(-c2[nH]ncc2/C=N/n2c(COc3ccccc3)nc3ccccc3c2=O)cc1	-1	-10	2	0	1
O=C(CSc1nc(Nc2ccccc2)nc(N2CCOCC2)n1)Nc1ccc([N+](=O)[O-])cc1	15*	43	5	0	-4
CCOc1ccc(C(=O)NC2CCCCCCC2)cc1	-1	2	-2	0	-1
O=[N+]([O-])c1ccc(N/N=C/c2cccc(O)c2)cc1	26*	12	2	0	8
O=C(NCc1cccnc1)C(C(=O)c1ccc(F)cc1)n1ccccc1=O (configuration not stated)	-2	-5	4	0	0
CCc1nc2c(OCCn3cccc3)cccn2c1N(C=O)Cc1ccc(OC)cc1	nt	-8	-3	0	6
O=C(O)c1cccnc1SCC(=O)C12CC3CC(CC(C3)C1)C2	4	-5	-4	0	1
Cc1ccc(Nc2nc(C)cs2)cc1	26*	-4	-2	0	1
O=[N+]([O-])c1ccccc1S(=O)(=O)NCCc1ccncc1	0	-3	2	0	-1
N#C/C(=C\c1ccc(-c2ccccc2Cl)o1)C(=O)Nc1nc2ccccc2s1	18*	3	3	0	0
CCCCCN(C(=O)CCC(=O)OC(C)C(=O)Nc1cccc(C#N)c1)c1c(N)n(CCCC)c(=O)[nH]c1=O (configuration not stated)	18*	11	-131	0	0
c1ccc2c(N3CCCCC3)ncnc2c1	1	-8	-16	1	-1
CCOc1ccc(S(=O)(=O)Nc2cc(OC)c(OC)cc2C(=O)O)cc1	2	-6	-9	0	-5
Clc1ccc(/C=C\c2nccc3c2[nH]c2ccccc23)cc1	20*	11	-186	1	-84
O=C(NC(Cc1c[nH]c2ccccc12)C(=O)N/N=C/c1cccc2ccccc12)c1cccs1 (configuration not stated)	19*	37	11	0	1
O=C(N/N=C/c1ccc(OC(F)F)cc1)c1ccc(CSc2nc3ccccc3[nH]2)cc1	26*	15	10	1	6
CCCC1S/C(=N/N=C/c2ccc(OC)cc2)N(Cc2ccccc2)C1=O (configuration not stated)	10*	27	5	-1	-2
COc1ccc(/C=N/Nc2nc(NCc3ccco3)nc(Nc3ccc(OC)cc3)n2)cc1	18*	15	1	0	4
CCNC(=O)/C(C#N)=C/c1c(N(Cc2ccccc2)Cc2ccccc2)nc2ccccn2c1=O	22*	26	-2	0	0
COc1cc(NS(=O)(=O)c2ccc(F)cc2)c(C(=O)O)cc1OC	12*	-1	1	3	-4
COc1ccc(CCN2C(=S)N(c3ccccc3)C(=O)C2CC(=O)O)cc1OC (configuration not stated)	0	-5	8	0	0
CCc1ccccc1NC(=O)CSc1nc2ccccc2n1CC(=O)N(C)C	-1	-4	3	0	0
Nc1[nH]c2cc([N+](=O)[O-])ccc2c1-c1ccccn1	31*	-2	-2	0	4
O=C(NNC(=S)Nc1ccccc1)C1CC1	-2	-9	4	0	-3
SMILES	NR3A LBD binder	FAS TE block	ADAM10 inh	aDG glyco act	ADAM17 inh
CNc1ncnc2c1cnn2C1CCCCO1 (configuration not stated)	1	-4	-3	0	-2
CCCCCn1ccc(=N)cc1	11*	-3	-1	0	4
CCO[C@@H]1OC(C(=O)N2CCN(Cc3ccccc3)CC2)=C[C@H](c2cn(C(C)=O)c3ccccc23)[C@H]1CCCO	12*	8	7	0	0
CC(C)(C)NC(=O)C(c1cc2ccccc2o1)n1c(=O)c(-c2ccccc2)nc2ccccc21 (configuration not stated)	nt	nt	-19	0	-8
N#CCC(=O)Nc1ccc(C(=O)OCC(=O)Nc2ccc3ccccc3c2)cc1	30*	6	-11	0	-1
c1ccc(-c2cc(-c3ccccc3)on2)cc1	30*	0	-7	0	-6
Cc1ccc(N=Nc2c(N)nn3c(N)c(C#N)c(C)nc23)cc1	26*	3	6	1	-1
CC(C)COc1cccc(C(=O)Nc2ccc(CN3CCOCC3)cc2)c1	-1	-2	-5	0	-1

Screening data (PubChem)
